Screening results deposited in PubChem by The Scripps Research Institute Molecular Screening Center.
Rows were chosen to be rich in hits. Some 1.6% of all compounds tested hit in one or more screens of this group.
Nox1 inhibitor: human Nox1 inhibition | Q9Y5S8 | HT29 cells, luminol chemiluminescence ROS | inhibition, % at 6.7 µM | 16,000 tested, 0.81% active | AID 1792
Luminol counter: quenches luminol chemiluminescence in Nox1 counter-screen; HRP/luminol/H2O2 chemiluminescence counterscreen; inhibition, % at 6.7 µM; 16,000 tested, 0.4% active; note: reference of the scale not given here
rat GALR2 ag: agonists of rat galanin receptor 2 (GALR2). 16,000 tested, 0.5% active. AID 833. activation, % at 10 µM. cell-based GALR2 agonist screen; in the data active = activation above about 15%
Target sequence (O08726 whole entry, looked up): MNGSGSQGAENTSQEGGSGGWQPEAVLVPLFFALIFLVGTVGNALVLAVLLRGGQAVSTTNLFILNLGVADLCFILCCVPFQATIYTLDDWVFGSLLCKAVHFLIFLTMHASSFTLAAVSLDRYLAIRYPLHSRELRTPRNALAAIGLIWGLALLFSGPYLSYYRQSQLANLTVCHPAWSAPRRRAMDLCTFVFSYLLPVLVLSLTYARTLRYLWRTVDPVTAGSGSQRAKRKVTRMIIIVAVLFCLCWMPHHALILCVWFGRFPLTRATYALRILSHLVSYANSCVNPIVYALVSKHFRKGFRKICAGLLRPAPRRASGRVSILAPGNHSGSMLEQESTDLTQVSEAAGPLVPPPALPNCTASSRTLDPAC
A number is an active result; i = inactive. Cut-off read from the data, not from the text of the source, unless noted: active = inhibition above about 75%; inactive = the rest.

SMILES | Nox1 inhibitor | Luminol counter | rat GALR2 ag
Nn1c(-c2ccc(Cl)cc2)n[nH]c1=S | i | 99 | i
Cc1nc(CSc2ccc(Cl)cc2)cs1 | i | i | i
Cc1csc2sc(COC(=O)Nc3ccccc3)c(C)c12 | i | i | i
CC[n+]1c(C)csc1Nc1ccc(N2CC(C)OC(C)C2)cc1 (stereo not given) | 105 | i | i
COC(=O)c1ccc(S(=O)(=O)NNc2c(Cl)cncc2Cl)n1C | i | i | i
Cc1cc(Br)c(NC(=S)NNc2ccccc2)c(Br)c1 | 100 | i | i
CC(=O)Nc1ccc(S(=O)(=O)N2CCN(CCOc3ccccc3)CC2)cc1 | i | i | i
CC(=O)OC(C#N)[C@H]1O[C@@H]2OC(C)(C)O[C@@H]2[C@H]1OC(C)=O (stereo not given in full) | i | i | i
CCOC(=O)c1ccc(NC(=O)CSc2nnnn2C)cc1 | i | i | i
C/C(=N\O)c1ccc2c(c1)CCC2 | i | i | i
COc1ccc(/C=C(\C#N)C(=O)c2cc(C(C)(C)C)on2)cc1 | i | i | 21
CCn1cc(C(=O)O)c(=O)c2cc(Cl)ccc21 | i | i | i
O=S(=O)(Cc1ccc(Cl)cc1)NCc1cccnc1 | i | i | 27
CN(C)c1cccc(N(C)C)c1CNC(=O)C(Cl)(Cl)Cl | i | i | i
O=C(c1ccc2c(c1)CCC2)C1CCC1 | i | i | 46
CCC(=O)N1c2cc(Cl)ccc2-n2c(nn(C(=O)CC)c2=O)N1C(=O)CC | 88 | i | i
S=c1[nH]nc(-c2ccc(Cl)cc2Cl)n1-c1cccnc1 | i | i | i
OC(CSc1nc2cccnc2s1)C(F)(F)F (stereo not given) | i | i | i
COCc1cc(=O)[nH]c(-c2ccc(C(F)(F)F)cn2)n1 | i | i | i
Cc1cc(Br)c(NC(N)=S)c(Br)c1 | i | i | i
CNC(=O)Nc1cccc2cccnc12 | i | i | i
Cc1cc(C)c(CN)cc1CN | i | i | i
O=C1C=C(I)C(=O)C=C1I | 86 | i | i
O=c1[nH][nH]c2cccc(F)c12 | 79 | i | i
NNC(=O)CSc1nc2cccnc2s1 | 76 | i | i
SMILES | Nox1 inhibitor | Luminol counter | rat GALR2 ag
Cc1nc2cccc(F)c2c(=O)[nH]1 | i | i | i
O=C1CN(c2ccc(OC(F)(F)F)cc2)C(=O)CN1CC1CC1 | i | i | 44
S=c1[nH]nc(-c2cccc3ccccc23)n1-c1cccnc1 | i | 89 | i
O=C(NNc1nc(-c2cccc([N+](=O)[O-])c2)cs1)c1ccccc1Cl | 75 | i | i
O=C(CSC1=NCCCCC1)c1cccc([N+](=O)[O-])c1 | i | i | i
COC(=O)c1sccc1OCc1nnc(-c2ccc(OC)cc2)o1 | i | i | i
Cc1nn(C)c(C)c1NS(=O)(=O)c1cc(Cl)sc1Cl | i | i | i
CC1=N/C(=C\c2sc3ccccc3c2C)C(=O)O1 | i | i | i
N#CC1CN(Cc2cccs2)CN(Cc2cccs2)C1 | i | i | i
O=C(CSc1nnc(SCC(=O)c2cccc([N+](=O)[O-])c2)s1)c1cccc([N+](=O)[O-])c1 | i | 92 | i
O=C(O)/C(=N/Nc1ccccc1O)c1ccccc1 | 83 | i | i
CCOC(=O)/C(C#N)=C/Nc1ccsc1C(=O)OC | i | i | i
S=c1[nH]nc(-c2ccc(Cl)cc2)n1-c1ccccc1 | i | i | i
COC(=O)c1ccccc1NC(=S)Nc1ccc(Cl)cn1 | i | 98 | i
Cc1nc(C)c(-c2ccnc(NC(=O)Nc3ccc(Cl)cc3)n2)s1 | i | i | i
COc1cc(/C=N\n2c(C)n[nH]c2=S)cc(OC)c1OC | i | 101 | i
O=C(NCc1cc(F)cc2c1OCOC2)c1ccc(Oc2cc(Cl)cc(Cl)c2)o1 | i | i | i
N#CCC(=O)NNC(=S)Nc1ccccc1 | 90 | i | i
O=S(=O)(/N=C(\NNC(=S)NCc1ccco1)N1CCCC1)c1ccccc1 | i | i | i
Cn1c(-c2ccccn2)n[nH]c1=S | i | 96 | i
Cc1ccc(N/C=C(\C#N)C(=O)c2cc(C(C)(C)C)on2)cc1 | i | i | i
O=C1c2ccncc2C(=O)N1CO | i | i | i
Cc1nc(C)c(-c2ccn(C(=O)c3c(C)noc3C)n2)o1 | i | i | i
S=C(NCc1cccnc1)NNC(=S)NNc1ccccc1 | i | i | i
COc1ccccc1NC(=S)Nc1ccccn1 | i | i | i
SMILES | Nox1 inhibitor | Luminol counter | rat GALR2 ag
Cc1nn(C)c(C)c1NC(=O)/C(C#N)=C\N(C)C | i | i | i
N#CCC(=O)NNC(=O)c1ccccc1Cl | i | i | i
COc1ccc(C(=O)N/N=C(/C(=O)O)c2ccccc2)cc1 | i | i | i
COc1ccc(Nc2nc(NC(=O)Nc3ccc(Cl)cc3)n[nH]2)cc1 | 96 | i | i
O=C(Nc1ccc(-c2nc3ccccc3s2)cc1)c1cccc2c1OCCCO2 | i | i | i
Cc1nn(C)c(C)c1Nc1n[nH]c(N)n1 | 77 | i | i
COC(=O)c1sccc1NNC(=O)CC#N | 87 | i | i
CCOC(=O)c1sc(-c2ccccc2)nc1CSc1nnc(C(F)(F)F)n1C | i | i | i
CCOc1ccsc1NC(=O)Nc1cccc(C(F)(F)F)c1 | i | i | i
Nc1nc(-c2cccc([N+](=O)[O-])c2)cs1 | i | i | i
O=C1CC(c2ccc(NC(=O)C(F)(F)F)cc2)C(=O)N1c1ccc(OC(F)(F)F)cc1 (stereo not given) | i | i | i
Cn1c(-c2ccco2)n[nH]c1=S | i | i | i
COc1cc2ncnc(NNS(=O)(=O)c3cc(C)c(Cl)cc3C)c2cc1OC | 101 | i | i
Cc1onc(-c2ccccc2)c1CN1CCS(=O)(=O)CC1 | i | i | i
CSCCC(NC(=O)c1ccc(C(F)(F)F)cc1)C(=O)NNC(=O)c1ccccc1Cl (stereo not given) | i | i | i
Cc1cc(S(=O)(=O)NNc2ncnc3c2cnn3C)c(C)cc1Cl | 102 | i | i
Cc1ccc2c(c1)CCCN2C(=O)CC(=O)N1CCCc2cc(C)ccc21 | i | 77 | i
COC(=O)c1ccc(S(=O)(=O)NNC(=O)c2c(O)c3sccc3[nH]c2=O)n1C | i | 78 | i
O=[N+]([O-])c1ccc(N2CCCCCC2)c([N+](=O)[O-])c1 | i | i | i
COc1cc(C=Nc2ccc(C)c(C)c2)cc(OC)c1OC | i | i | i
Cn1ncc2c(NNC(=O)c3cc(Cl)cc(Cl)c3)ncnc21 | i | i | i
S=c1[nH]nc2nc(-c3ccccc3)c(-c3ccccc3)nn12 | i | i | i
COC(=O)c1sccc1-c1ccc(CN2CCCc3cc(OC)ccc32)o1 | 94 | i | i
Clc1ccc(NCc2cccnc2)c(Cl)c1 | i | i | i
NC1=NNC(=O)/C1=C\c1cc([N+](=O)[O-])ccc1N1CCOCC1 | i | i | 25
SMILES | Nox1 inhibitor | Luminol counter | rat GALR2 ag
S=C(NNc1nccc(-c2cccnc2)n1)Nc1ccccc1 | 86 | i | i
CCOC(=O)C1=C(C)N(Cc2ccccc2)C(=O)C1CC(=O)O (stereo not given) | i | i | i
Cn1nc(NC(=O)COCC(=O)O)c2c(F)cccc21 | i | i | i
CC(=O)Nc1ccc(Br)cc1OC(F)(F)F | i | i | i
O=C1c2ccccc2C2CC(c3ccc(Cl)cc3)=NN12 (stereo not given) | i | i | i
Cc1ccc2c(c1)CCCN2C(=O)c1sc2ccccc2c1Cl | i | i | i
O=S1(=O)CCN(Cc2cc3ccccc3s2)CC1 | i | i | 36
O=C(Nc1ccccc1/C(=N/O)c1ccccc1)c1cccc([N+](=O)[O-])c1 | i | i | i
COc1cc2ncnc(Nc3cccc(Cl)c3)c2cc1OC | i | i | i
